Among all 360,000 compounds or so, about 1,300 (0.36%) were called active. The sample holds actives, similar compounds and a random draw of the others, so the mix is not that of the screen. Values without a mark were called inactive. Rule as the data show it: active = inhibition above about 19%; inactive = the rest.

One may read the inhibition as the relative decrease from the control value, in per cent.

The assay relates to T-cell receptor (TCR). As to the kind of experiment: small molecules blocking TCR binding to CD3 – biochemical, fluorescence, TAMRA-labeled TCR probe, primary screen (AID 651800).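 Also: recombinant mutant TCR 2C K166C tagged with TAMRA read by polarization; 0% = receptor in buffer alone and 100% = receptor with positive control.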 The settings on record: at 9.4 µM, stronger effect = higher value.
Regarding `COc1ccccc1CCC(=O)NNC(=O)c1ccncc1`, the inhibition was 1.16%.

Turning to `CSc1ccc(/C=N/N2CCN(Cc3ccccc3Cl)CC2)cc1`, the inhibition was -2.6%.

`COc1ccc(/C(=N\O)c2nccc3cc(OC)c(OC)cc23)cc1OC`: the inhibition was 37.5% (active).

In the case of `CC1(C)CC(=O)C=C(NCCN2CCNCC2)C1`, the inhibition was 5.49%.

Consider `O=C(NCC1CCCO1)C(C(=O)c1ccccc1)n1cc(Cl)ccc1=O` (stereo unspecified), for which the inhibition was 4.24%.

In the case of `CCCN1C(=O)c2[nH]nc(-c3ccccc3)c2C1c1ccccc1` (stereo unspecified), the inhibition was 1.37%.

Take `C=CC1=C(C(=O)O)N2C(=O)[C@@H](NC(=O)/C(=N\OCC(=O)O)c3csc(N)n3)[C@H]2SC1`: the inhibition is 4.98%.

As for `CC1CCN(c2ccc(S(=O)(=O)Nc3cc(C(=O)O)cc(C(=O)O)c3)cc2[N+](=O)[O-])CC1`, the inhibition was 2.91%.

Turning to `N#Cc1cccc(C(=O)NCC2CCN(C(=O)C(=O)c3cc4ccccc4o3)CC2)c1`, the inhibition was 0.99%.

Consider `CN(C(=O)COC(=O)c1cc(-c2ccco2)nc2ccccc12)C1CCS(=O)(=O)C1` (stereo unspecified), for which the inhibition is 30.6% (active).

As for `C(=N/N1CCN(c2ccccc2)CC1)/c1cccs1`, the inhibition was 4.89%.

`COc1ccc(Br)cc1C(=O)NC(=S)Nc1cc(-c2nc3ccccc3[nH]2)ccc1C`: the inhibition is 55.2% (active).

For `COC(=O)C1=C(C)N(Cc2ccccc2C(F)(F)F)C(=NCc2ccc(C(F)(F)F)cc2)NC1c1ccc(F)cc1` (stereo unspecified), the inhibition was 10.2%.

Consider `COCc1cc(N2CCN(C(=O)OC(C)(C)C)C[C@@H]2C)ccc1N1CCN(Cc2ccccc2)[C@H](C)C1`, for which the inhibition was -5.69%.

Regarding `COC(=O)[C@]12C[C@H](CC(=O)NCCCCc3ccccc3)C(=O)N(Cc3ccc4c(c3)OCO4)C1=C[C@H](C(C)(C)C)O[C@@H]2C`, the inhibition is -0.56%.

On to `O=c1ccc2c(-c3ccccc3S(=O)(=O)O)c3ccc(O)c(O)c3oc-2c1O`, for which the inhibition is 33.4% (active).

Regarding `COc1ccc(CC(=O)N/N=C/c2cc([N+](=O)[O-])cc(Br)c2O)cc1`, the inhibition is 37.3% (active).

As for `COc1ccc(S(=O)(=O)Nc2ccc3c(c2)C(=O)N([C@H](C)CO)C[C@H](C)[C@@H](CN(C)C)OCCCC[C@H](C)O3)cc1`, the inhibition is -1.68%.

Consider `Cn1c(=O)c(C(=O)Nc2ncccn2)c(O)c2ccccc21`, for which the inhibition was 3.65%.

For the molecule `O=C(NCc1ccccc1)[C@H]1CCCN1C(=O)[C@@H]1CCCN1C(=O)c1ccc(Cl)cc1Cl`, the inhibition is 5.28%.

On to `COc1ccc(NS(=O)(=O)c2cc(NC(=O)C3CCCCC3)ccc2N2CCOCC2)cc1`, for which the inhibition was 0.76%.

For the molecule `O=C(NN=Cc1ccco1)C(=O)Nc1ccc(Cl)c([N+](=O)[O-])c1`, the inhibition is 3.53%.

With `COC(=O)C1=C(C)N(Cc2cccc(C(F)(F)F)c2)C(=NCc2ccccc2)NC1c1ccc(Cl)cc1` (stereo unspecified), the inhibition is 7.39%.

Take `O=C(CCNC(=O)c1ccccc1)NN=Cc1ccc(Br)o1`: the inhibition is 21.9% (active).

On to `COc1cccc(CC(=O)N2CCN(C(=O)C(=O)c3cccc(C(F)(F)F)c3)CC2)c1`, for which the inhibition was 0.68%.

Take `COc1ccc(NS(=O)(=O)c2cc(NC(=O)c3ccc(S(=O)(=O)N(C)C)cc3)ccc2N2CCOCC2)cc1`: the inhibition is 1.69%.

For the molecule `CCOC(=O)CNC(=O)N(C)[C@H]1C[C@H]2c3[nH]c4c(-c5ccc6c(c5)OCO6)cccc4c3CCN2C(=O)[C@H]1[C@H](C)O`, the inhibition was -3.41%.

Regarding `COc1cccc(-c2cc(CNC(=O)[C@@H](Cc3ccccc3)NC(=O)[C@H]3O[C@@H](n4cnc(C(N)=O)n4)[C@H](O)[C@@H]3O)no2)c1`, the inhibition is 0.79%.

With `COc1ccc(NS(=O)(=O)c2cc(NC(=O)/C=C/c3cc(OC)c(OC)c(OC)c3)ccc2N2CCCCC2)cc1`, the inhibition is 22.8% (active).

As to `Cc1noc(C)c1NC(=O)Nc1ccc2c(c1)C(=O)N([C@H](C)CO)C[C@H](C)[C@H](CN(C)Cc1ccncc1)OCCCC[C@@H](C)O2`, the inhibition is 7.13%.

On to `COC(=O)Cc1nnn2c1[C@H](C)[C@H](c1ccccc1[N+](=O)[O-])OCC2`, for which the inhibition is 1.45%.

In the case of `C=C1c2c(Cl)ccc(O)c2C(O)=C2C(=O)[C@]3(O)C(O)=C(C(N)=O)C(=O)[C@@H](N(C)C)[C@@H]3[C@@H](O)C12` (stereo partly specified), the inhibition is 33.5% (active).

As for `Nc1ncnc2c1ncn2C1OC(CO)CC1O` (stereo unspecified), the inhibition is -7.35%.

Consider `COC(=O)C1=C(C)NC(=S)NC1c1ccc(OC)cc1` (stereo unspecified), for which the inhibition is 0.64%.

Turning to `COc1cccc2c1C(=O)c1c(O)c3c(c(O)c1C2=O)CC(O)(C(C)=NNC(=O)c1ccc(Cl)c(Cl)c1)CC3OC1CC(N)C(O)C(C)O1` (stereo unspecified), the inhibition was 158% (active).

Consider `COc1ccccc1C(=O)c1ccccc1C(=O)c1ccccc1`, for which the inhibition is -2.38%.

`O=C(/C=C/c1cn(-c2ccccc2)nc1-c1ccc2c(c1)OCCO2)NCCCN1CCOCC1`: the inhibition was -3.23%.

Consider `COc1cccc(CNC(=O)[C@H]2CCCN2C(=O)[C@H]2CCCN2C(=O)c2cc(F)cc(F)c2)c1`, for which the inhibition is -6.91%.

With `O=C(NCC(O)c1nc2ccccc2[nH]1)c1ccc(Br)cc1` (stereo unspecified), the inhibition was 4.63%.

On to `O=c1c2ccccc2c(-c2ccccc2)nn1-c1ccccn1`, for which the inhibition is 26.3% (active).

With `Nc1[nH]c(C(=O)c2ccccc2)c(-c2ccc(Cl)cc2Cl)c1C(=O)c1ccccc1`, the inhibition is 4.17%.

Consider `CC[C@H](C)[C@H]1CNC(=O)C(=O)N1CC1CCN(CCc2ccc(OC)c(OC)c2)CC1`, for which the inhibition was 4.26%.

Take `CN(C)c1ccc(N/C=C/C(=O)C(F)(F)F)cc1`: the inhibition was 20.8% (active).

Consider `CCc1ccc(C2=CC(=O)CC(C)(C)C2=O)cc1`, for which the inhibition was -0.75%.

Consider `COc1ccc(N2CCN(C(=O)COc3ccc4c(C)cc(=O)oc4c3)CC2)cc1`, for which the inhibition was 4.22%.

With `COC(=O)C1=C(C)N(Cc2cccc(C(F)(F)F)c2)C(=NCc2ccccc2)NC1c1ccccc1C(F)(F)F` (stereo unspecified), the inhibition is 2.13%.

Regarding `O=c1[nH]c(-c2ccccc2)cn1C1CCN(Cc2ccc(-c3nc4ccc(F)cc4nc3-c3ccccc3)cc2)CC1`, the inhibition is 12%.

Turning to `C[C@@H](NC(=O)OC(C)(C)C)c1nnc(S(=O)(=O)Cc2ccccc2)o1`, the inhibition was 6.57%.

Take `CCOC(=O)C(C)n1nc(-c2ccccc2)c2ccccc2c1=O` (stereo unspecified): the inhibition is 1.19%.

As to `CCOC(=O)N1CCN(C(=O)C[C@H]2C[C@@]3(C(=O)OC)C(=C[C@H](C4CCCC4)O[C@@H]3C)N(Cc3ccccc3)C2=O)CC1`, the inhibition is 8.81%.

As for `Cc1ccc2nc(-c3ccc(CN4CCC(n5cc(-c6ccccc6)[nH]c5=O)CC4)cc3)c(-c3ccccc3)nc2c1`, the inhibition is 5.23%.

For the origin of these results see PubChem BioAssay AID651800 (The Scripps Research Institute Molecular Screening Center, 2012).
